The record followed here is PubChem BioAssay (NCI).

The nature of experiment [1]: NCI Yeast Anticancer Drug Screen. Data for the rad50 strain (AID 155).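 Further: 0% = growth of vehicle-only cultures of the same strain.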 The conditions noted are these: S. cerevisiae rad50 strain growth inhibition, hits give high values. In short, it runs like this: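 Growth of the mutant yeast was measured after compound exposure and referenced to vehicle-treated cultures.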
Experiment [2] is described as follows: NCI Yeast Anticancer Drug Screen. Data for the mec2-1 strain (AID 157). The settings on record: S. cerevisiae mec2-1 strain, hits give high values. The essentials: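 Using mec2-1 yeast: add compound, measure growth, express inhibition versus vehicle-treated cultures.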
A short description of experiment [3]: NCI Yeast Anticancer Drug Screen. Data for the sgs1 mgt1 strain (AID 161).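 Further: 0% = growth of cultures given vehicle only.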 The conditions noted are these: S. cerevisiae sgs1 mgt1 strain, hits give high values. The essentials: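 Compounds are added to genetically altered yeast, and growth is compared with cultures given vehicle alone to give percent inhibition.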
Experiment [4] is described as follows: NCI Yeast Anticancer Drug Screen. Data for the cln2 rad14 strain (AID 165).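 Further: 0% = growth equal to vehicle treated cultures.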 The settings on record: S. cerevisiae cln2 rad14 strain, hits give high values. The essentials:
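Yeast strain cln2 rad14, bearing defects in cell cycle control and DNA repair, serves as the test system; values reflect growth inhibition compared with vehicle.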

Experiment [5] can be described thus: NCI Yeast Anticancer Drug Screen. Data for the bub3 strain (AID 167). The settings on record: S. cerevisiae bub3 mutant strain, hits give high values. The essentials:
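Whole-cell yeast assay. The mutant strain was incubated with compounds, and growth inhibition was determined by comparison with vehicle-treated cells.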

The nature of experiment [6]: NCI Yeast Anticancer Drug Screen. Data for the mlh1 rad18 strain (AID 175). The conditions noted are these: S. cerevisiae mlh1 rad18 strain growth inhibition, hits give high values. The essentials: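 Steps: expose repair-defective yeast to compound; measure growth; express inhibition against vehicle-treated controls.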
The mark [7] stands for this setting: at 5.0 µM (retest, dose inferred, filed as 0.5).
Setting [8] is: at 50.0 µM (retest, dose inferred, filed as 5.0).

The structures appear in SMILES notation. The panel holds about 79,000 compounds, 15% with a hit somewhere; the sample as a whole holds those more often. A number with no mark means an inactive call. Calls of active or inactive are those of the source. No stated cut-off is given here; in the data, active means growth inhibition above about 70%; inactive means the rest.

Take `O=C1c2ccccc2Cc2cc(O)ccc21`: the growth inhibition in experiment [1] (setting [7]) is 29%; in experiment [1] (setting [8]), 94% (active); in experiment [1] (at 50.0 µM), 47.5%; in experiment [2] (setting [7]), 13%; in experiment [2] (setting [8]) it was 92% (active); in experiment [2] (at 50.0 µM) it was 48.4%. The growth inhibition in experiment [3] (setting [7]) was 8%; in experiment [3] (setting [8]) it was 91% (active); in experiment [3] (at 50.0 µM) it was 45%; in experiment [4] (setting [7]), 4%; in experiment [4] (setting [8]) it was 88% (active); in experiment [4] (at 50.0 µM), 82.5% (active). In addition, the growth inhibition in experiment [5] (setting [7]) is 2%; in experiment [5] (setting [8]), 89% (active); in experiment [5] (at 50.0 µM), 88.6% (active); in experiment [6] (setting [7]), 10%; in experiment [6] (setting [8]), 92% (active); in experiment [6] (at 50.0 µM), 91.3% (active).

On to `O=C1CC2Sc3ccccc3N=C2N1c1ccc(Cl)cc1Cl` (stereo not given), for which the growth inhibition in experiment [1] (setting [7]) is 36%; in experiment [1] (setting [8]), 96% (active); in experiment [1] (at 50.0 µM), 88.2% (active); in experiment [2] (setting [7]) it was 33%; in experiment [2] (setting [8]), 100% (active); in experiment [2] (at 50.0 µM), 93.2% (active). Further, the growth inhibition in experiment [3] (setting [7]) was 42%; in experiment [3] (setting [8]) it was 100% (active); in experiment [3] (at 50.0 µM), 88.8% (active); in experiment [4] (setting [7]), 34%; in experiment [4] (setting [8]), 73% (active); in experiment [4] (at 50.0 µM), 65.2%. The growth inhibition in experiment [5] (setting [7]) was 39%; in experiment [5] (setting [8]), 99% (active); in experiment [5] (at 50.0 µM) it was 92% (active); in experiment [6] (setting [7]), 47%; in experiment [6] (setting [8]) it was 98% (active); in experiment [6] (at 50.0 µM), 89.6% (active).

As for `Clc1ccc(CSc2ncnc3c2ncn3C2CCCCO2)cc1` (stereo not given), the growth inhibition is -5% in experiment [1] (setting [7]); 97% (active) in experiment [1] (setting [8]); 97.5% (active) in experiment [1] (at 50.0 µM); -7% in experiment [2] (setting [7]); 96% (active) in experiment [2] (setting [8]); 97.5% (active) in experiment [2] (at 50.0 µM). Moreover, the growth inhibition in experiment [3] (setting [7]) was 15%; in experiment [3] (setting [8]), 92% (active); in experiment [3] (at 50.0 µM), 97.5% (active); in experiment [4] (setting [7]) it was -20%; in experiment [4] (setting [8]) it was 88% (active); in experiment [4] (at 50.0 µM), 94.3% (active). In addition, the growth inhibition in experiment [5] (setting [7]) is -15%; in experiment [5] (setting [8]), 78% (active); in experiment [5] (at 50.0 µM), 95.8% (active); in experiment [6] (setting [7]) it was 3%; in experiment [6] (setting [8]), 96% (active); in experiment [6] (at 50.0 µM) it was 97% (active).

For `Nc1ccc2c(S(=O)(=O)O)cc(S(=O)(=O)O)cc2c1`, the growth inhibition was 3% in experiment [1] (setting [7]); 0% in experiment [1] (setting [8]); -21.6% in experiment [1] (at 50.0 µM); 2% in experiment [2] (setting [7]); -1% in experiment [2] (setting [8]); -6.25% in experiment [2] (at 50.0 µM). Moreover, the growth inhibition in experiment [3] (setting [7]) was 0%; in experiment [3] (setting [8]), -2%; in experiment [3] (at 50.0 µM), -10.4%; in experiment [4] (setting [7]), 3%; in experiment [4] (setting [8]) it was 2%; in experiment [4] (at 50.0 µM), 61.4%. Further, the growth inhibition is 2% in experiment [5] (setting [7]); -2% in experiment [5] (setting [8]); 6.3% in experiment [5] (at 50.0 µM); 1% in experiment [6] (setting [7]); -1% in experiment [6] (setting [8]); -31.4% in experiment [6] (at 50.0 µM).

On to `COc1ccc(-c2ccccc2)cc1SCCC(=O)O`, for which the growth inhibition was 3% in experiment [1] (setting [7]); 15% in experiment [1] (setting [8]); 79.7% (active) in experiment [1] (at 50.0 µM); -1% in experiment [2] (setting [7]); 21% in experiment [2] (setting [8]); 70.5% (active) in experiment [2] (at 50.0 µM). Further, the growth inhibition was 4% in experiment [3] (setting [7]); 32% in experiment [3] (setting [8]); 48.3% in experiment [3] (at 50.0 µM); -7% in experiment [4] (setting [7]); 17% in experiment [4] (setting [8]); 77.7% (active) in experiment [4] (at 50.0 µM). For the same compound, the growth inhibition in experiment [5] (setting [7]) is 0%; in experiment [5] (setting [8]) it was 10%; in experiment [5] (at 50.0 µM) it was 65.2%; in experiment [6] (setting [7]), -2%; in experiment [6] (setting [8]) it was 20%; in experiment [6] (at 50.0 µM), 87% (active).

Regarding `Cc1ccc(N2CC(O)CN(c3ccc(C)cc3)CC(O)C2)cc1` (stereo not given), the growth inhibition in experiment [1] (setting [7]) is 0%; in experiment [1] (setting [8]), 3%; in experiment [1] (at 50.0 µM), 20.4%; in experiment [2] (setting [7]), -7%; in experiment [2] (setting [8]) it was -13%; in experiment [2] (at 50.0 µM), 18.1%. Also, the growth inhibition was -29% in experiment [3] (setting [7]); 1% in experiment [3] (setting [8]); 24.9% in experiment [3] (at 50.0 µM); 6% in experiment [4] (setting [7]); -10% in experiment [4] (setting [8]); 6.55% in experiment [4] (at 50.0 µM). Further, the growth inhibition in experiment [5] (setting [7]) was 3%; in experiment [5] (setting [8]) it was 1%; in experiment [5] (at 50.0 µM) it was 15.3%; in experiment [6] (setting [7]) it was 33%; in experiment [6] (setting [8]) it was 0%; in experiment [6] (at 50.0 µM) it was 23.2%.

In the case of `CCCCc1ccc2nc(C)cc(N=[N+]=[N-])c2c1`, the growth inhibition was 2% in experiment [1] (setting [7]); 98% (active) in experiment [1] (setting [8]); 89.7% (active) in experiment [1] (at 50.0 µM); -14% in experiment [2] (setting [7]); 90% (active) in experiment [2] (setting [8]); 99% (active) in experiment [2] (at 50.0 µM). Further, the growth inhibition in experiment [3] (setting [7]) is -6%; in experiment [3] (setting [8]) it was 96% (active); in experiment [3] (at 50.0 µM) it was 94.8% (active); in experiment [4] (setting [7]), -14%; in experiment [4] (setting [8]), 48%; in experiment [4] (at 50.0 µM), 94.7% (active). Besides, the growth inhibition in experiment [5] (setting [7]) was -9%; in experiment [5] (setting [8]) it was 92% (active); in experiment [5] (at 50.0 µM) it was 97.2% (active); in experiment [6] (setting [7]), -2%; in experiment [6] (setting [8]), 98% (active); in experiment [6] (at 50.0 µM), 96.3% (active).

Turning to `Clc1cc2c(c3ncccc13)OCN(Cc1ccccc1)C2`, the growth inhibition in experiment [1] (setting [7]) is 16%; in experiment [1] (setting [8]), 76% (active); in experiment [1] (at 50.0 µM), 99.2% (active); in experiment [2] (setting [7]) it was 1%; in experiment [2] (setting [8]), 33%; in experiment [2] (at 50.0 µM), 99.5% (active). Also, the growth inhibition was 14% in experiment [3] (setting [7]); 98% (active) in experiment [3] (setting [8]); 99.5% (active) in experiment [3] (at 50.0 µM); 9% in experiment [4] (setting [7]); 98% (active) in experiment [4] (setting [8]); 99.2% (active) in experiment [4] (at 50.0 µM). The growth inhibition is -3% in experiment [5] (setting [7]); 99% (active) in experiment [5] (setting [8]); 99.4% (active) in experiment [5] (at 50.0 µM); 23% in experiment [6] (setting [7]); 99% (active) in experiment [6] (setting [8]); 99.3% (active) in experiment [6] (at 50.0 µM).

In the case of `CCC(=O)C(CCN(CC)CC)(CCN(CC)CC)c1ccccc1`, the growth inhibition is -1% in experiment [1] (setting [7]); -5% in experiment [1] (setting [8]); 87.5% (active) in experiment [1] (at 50.0 µM); -2% in experiment [2] (setting [7]); -4% in experiment [2] (setting [8]); 99.3% (active) in experiment [2] (at 50.0 µM). The growth inhibition in experiment [3] (setting [7]) was -2%; in experiment [3] (setting [8]) it was -4%; in experiment [3] (at 50.0 µM), 42.4%; in experiment [4] (setting [7]) it was 3%; in experiment [4] (setting [8]), -8%; in experiment [4] (at 50.0 µM) it was 71% (active). Moreover, the growth inhibition in experiment [5] (setting [7]) is 1%; in experiment [5] (setting [8]) it was -3%; in experiment [5] (at 50.0 µM) it was 99.2% (active); in experiment [6] (setting [7]), -2%; in experiment [6] (setting [8]) it was -7%; in experiment [6] (at 50.0 µM), 97.8% (active).

Regarding `Nc1ccccc1O`, the growth inhibition in experiment [1] (setting [7]) is 26%; in experiment [1] (setting [8]) it was 58%; in experiment [1] (at 50.0 µM), 55.8%; in experiment [2] (setting [7]) it was 17%; in experiment [2] (setting [8]), 37%; in experiment [2] (at 50.0 µM), 35%. The growth inhibition in experiment [3] (setting [7]) is 17%; in experiment [3] (setting [8]), 40%; in experiment [3] (at 50.0 µM), 51.1%; in experiment [4] (setting [7]), 15%; in experiment [4] (setting [8]), 30%; in experiment [4] (at 50.0 µM) it was 8.3%. For the same compound, the growth inhibition in experiment [5] (setting [7]) was 54%; in experiment [5] (setting [8]) it was 77% (active); in experiment [5] (at 50.0 µM), 71% (active); in experiment [6] (setting [7]) it was 45%; in experiment [6] (setting [8]) it was 77% (active); in experiment [6] (at 50.0 µM), 73.2% (active).
